Assay [1] can be described thus: antimalarial activity against Dd2 strain (AID 2302;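 active = growth inhibition above 50% at the single 2 µM test dose, taken to imply half-maximal potency below 2 µM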;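 also: 0% = DMSO untreated growth and 100% = chloroquine plus artemisinin killed control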). The settings on record: P. falciparum Dd2 in RBCs, LDH growth readout, 72 h; at 2 µM; active compounds read high.
Assay [2] can be described thus: human hepatoma cell viability loss – ATP luminescence, cytotoxicity control for P. falciparum antimalarial project, primary screen (AID 2303;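 active = inhibition above 50%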;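 also: 0% = DMSO wells and 100% = digitonin-killed cells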). The settings on record: HepG2 viability, 24-48 h, at 10 µM, active compounds read high.
The target in assay [3] is L-lactate dehydrogenase (Plasmodium falciparum (isolate CDC / Honduras)) (UniProt Q27743). As to the kind of experiment: PfLDH activity inhibition – cell lysate, 3D7 strain, counter-screen for P. falciparum growth inhibition project (AID 2304).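 Also: 0% = vehicle and 100% = reference inhibitor.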 The settings on record: P. falciparum 3D7 crude extract, LDH APAD/NBT absorbance; at 2 µM; active compounds read high.
L-lactate dehydrogenase (Plasmodium falciparum (isolate CDC / Honduras)), sequence (Q27743 whole entry, looked up): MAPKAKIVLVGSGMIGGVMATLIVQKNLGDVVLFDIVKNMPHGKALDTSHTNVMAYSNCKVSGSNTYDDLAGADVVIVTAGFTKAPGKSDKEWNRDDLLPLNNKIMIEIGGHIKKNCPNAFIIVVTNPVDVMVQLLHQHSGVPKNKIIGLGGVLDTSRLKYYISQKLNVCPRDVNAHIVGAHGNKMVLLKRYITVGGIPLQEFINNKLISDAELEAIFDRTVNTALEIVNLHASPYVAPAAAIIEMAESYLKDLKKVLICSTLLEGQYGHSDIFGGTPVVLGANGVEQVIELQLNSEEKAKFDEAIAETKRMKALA
Assay [4] in a line: inhibition of 3D7 malaria parasite growth – strain 3D7 (AID 2306).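 Also: 0% = DMSO wells and 100% = chloroquine plus artemisinin control wells.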 The settings on record: P. falciparum 3D7 erythrocytic growth, LDH absorbance, 72 h; at 2 µM; active compounds read high.
Assay [5] concerns the target Calcium-dependent protein kinase 1 (Plasmodium falciparum (isolate 3D7)) (UniProt P62344). As to the kind of experiment: PfCDPK1 kinase inhibitors, biochemical, TCAMS library (AID 1159585; cut-off not given, nearly all actives have IC50 up to about 0.98 µM;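 also: inhibitors leave more ATP so luminescence rises with inhibition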). The settings on record: recombinant PfCDPK1, Kinase-Glo ATP depletion luminescence.
Assay [6] addresses Plasmodium falciparum protein kinase 6 (PK6, PF3D7_1337100) (UniProt Q8IDW1). As to the kind of experiment: PfPK6 kinase inhibitors, biochemical, TCAMS library (AID 1159586). To be noted: recombinant PfPK6, Kinase-Glo ATP depletion luminescence.
The target in assay [7] is Protein kinase 7 (PK7), Plasmodium falciparum 3D7 (PF3D7_0213400) (UniProt Q7YTF7). As to the kind of experiment: inhibition of Plasmodium PK7 catalytic activity – biochemical, TCAMS antimalarial set, Kinase-Glo luminescence (AID 1159587). To be noted: recombinant PfPK7, Kinase-Glo ATP depletion luminescence.
Protein kinase 7 (PK7), Plasmodium falciparum 3D7 (PF3D7_0213400), sequence (Q7YTF7 1-343): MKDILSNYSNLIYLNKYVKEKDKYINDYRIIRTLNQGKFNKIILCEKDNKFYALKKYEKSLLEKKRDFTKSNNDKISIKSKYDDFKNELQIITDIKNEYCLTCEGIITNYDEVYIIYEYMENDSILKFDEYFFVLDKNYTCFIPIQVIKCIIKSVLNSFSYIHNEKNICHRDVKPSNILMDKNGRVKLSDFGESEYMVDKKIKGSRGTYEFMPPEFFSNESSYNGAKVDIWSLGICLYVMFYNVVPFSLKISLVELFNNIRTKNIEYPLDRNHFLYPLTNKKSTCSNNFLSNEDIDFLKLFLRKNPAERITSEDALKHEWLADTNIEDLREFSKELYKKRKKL
For assay [8], the target named is Calcium-dependent protein kinase 4 (Plasmodium falciparum (isolate 3D7)) (UniProt Q8IBS5). As to the kind of experiment: PfCDPK4 kinase inhibitors, biochemical, TCAMS library (AID 1159588; cut-off not given, nearly all actives have IC50 up to about 0.91 µM). To be noted: recombinant PfCDPK4, Kinase-Glo ATP depletion luminescence.
Calcium-dependent protein kinase 4 (Plasmodium falciparum (isolate 3D7)), sequence (Q8IBS5 whole entry, looked up): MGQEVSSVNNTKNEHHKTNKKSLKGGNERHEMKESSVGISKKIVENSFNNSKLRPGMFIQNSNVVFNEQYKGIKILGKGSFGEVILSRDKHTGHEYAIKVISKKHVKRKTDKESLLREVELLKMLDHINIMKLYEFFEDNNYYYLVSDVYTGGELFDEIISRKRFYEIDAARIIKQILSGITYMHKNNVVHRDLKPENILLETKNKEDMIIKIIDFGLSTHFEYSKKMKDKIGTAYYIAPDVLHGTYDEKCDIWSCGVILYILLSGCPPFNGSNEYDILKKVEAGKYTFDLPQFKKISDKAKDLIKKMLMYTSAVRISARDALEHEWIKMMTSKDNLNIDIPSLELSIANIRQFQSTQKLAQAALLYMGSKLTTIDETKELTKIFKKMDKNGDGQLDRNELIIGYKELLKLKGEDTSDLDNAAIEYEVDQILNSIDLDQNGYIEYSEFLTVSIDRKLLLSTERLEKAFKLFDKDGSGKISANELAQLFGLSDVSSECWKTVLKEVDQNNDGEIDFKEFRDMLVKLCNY

Structures are written as SMILES. Values joined by “and” are separate entries in the source; they are usually repeats but may differ in a detail not shown here. Equal values may be shown once. A number with no mark means an inactive call. For some of these results: Measured potencies and affinities stand elsewhere. Active and inactive are the calls of the source. Unless noted, no rule for the calls is given here.

Plasmodium falciparum protein kinase 6 (PK6, PF3D7_1337100), sequence (Q8IDW1 1-305): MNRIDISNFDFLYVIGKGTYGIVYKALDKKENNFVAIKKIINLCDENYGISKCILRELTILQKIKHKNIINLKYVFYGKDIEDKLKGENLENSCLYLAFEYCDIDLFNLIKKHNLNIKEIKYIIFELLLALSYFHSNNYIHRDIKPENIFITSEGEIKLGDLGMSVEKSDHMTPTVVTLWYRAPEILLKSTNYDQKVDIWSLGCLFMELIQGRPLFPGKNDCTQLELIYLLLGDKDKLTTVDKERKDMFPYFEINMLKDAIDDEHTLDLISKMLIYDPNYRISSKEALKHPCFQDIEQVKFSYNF
Calcium-dependent protein kinase 1 (Plasmodium falciparum (isolate 3D7)), sequence (P62344 whole entry, looked up): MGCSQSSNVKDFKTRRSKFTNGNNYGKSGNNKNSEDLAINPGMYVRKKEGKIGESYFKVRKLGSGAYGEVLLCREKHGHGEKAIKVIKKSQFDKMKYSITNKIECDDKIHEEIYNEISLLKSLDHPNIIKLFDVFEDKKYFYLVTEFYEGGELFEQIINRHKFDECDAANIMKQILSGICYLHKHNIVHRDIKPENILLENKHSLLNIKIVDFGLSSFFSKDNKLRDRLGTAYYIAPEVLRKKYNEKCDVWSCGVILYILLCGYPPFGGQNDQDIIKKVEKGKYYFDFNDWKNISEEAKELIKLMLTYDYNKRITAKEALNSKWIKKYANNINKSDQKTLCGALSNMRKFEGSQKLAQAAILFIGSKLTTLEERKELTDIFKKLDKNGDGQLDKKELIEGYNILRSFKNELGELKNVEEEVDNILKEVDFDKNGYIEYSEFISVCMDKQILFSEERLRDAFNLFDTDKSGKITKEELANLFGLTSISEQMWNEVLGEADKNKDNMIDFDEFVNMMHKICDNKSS

Take `COc1ccc(Cn2c(SCc3ccc(C)cc3)nc3cc(OC)c(OC)cc3c2=N)cc1Cl`: the growth inhibition in assay [1] was 7%; in assay [4], 92% (active). The values for the inhibition in assay [2] and in assay [3] were 50% (active) and 5%, respectively. The outcome in assay [5], in assay [6], in assay [7] and in assay [8] was inactive.

For `Cc1ccccc1C1CCN(C2CCC(NC(=O)/C=C/c3cccc(F)c3)CC2)CC1` (stereo not given), the growth inhibition in assay [1] is 38%; in assay [4] it was 84% (active). Besides, the inhibition in assay [2] was 46%; in assay [3] it was -3%. For the same molecule, the result in assay [5], in assay [6], in assay [7] and in assay [8] was inactive.

`COc1ccc(CN(C)CCCSc2ccc(NC(=O)c3cccc4c(=O)cc(-c5ccccc5)[nH]c34)cc2)cc1OC`: the growth inhibition was 94% (active) in assay [1] and 93% (active) in assay [4]. For the same molecule, the inhibition in assay [2] is 15%; in assay [3], -6%. The outcome in assay [5], in assay [6], in assay [7] and in assay [8] was inactive.

Turning to `COc1cc2c(cc1S(=O)(=O)c1ccc(NC(=O)c3cc4ccccc4s3)cc1)CCN(C)CC2`, the results for the growth inhibition in assay [1] and in assay [4] were 88% (active) and 100% (active), respectively. For the same molecule, the figures for the inhibition in assay [2] and in assay [3] were 21% and 2%, respectively. The result in assay [5], in assay [6], in assay [7] and in assay [8] was inactive.

On to `Cc1cc(NN=Cc2ccc(Cl)cc2)c2ccccc2n1`, for which the growth inhibition in assay [1] was 87% (active); in assay [4], 100% (active). In addition, the figures for the inhibition in assay [2] and in assay [3] were 5% and -3%, respectively. Besides, the result in assay [5], in assay [6], in assay [7] and in assay [8] was inactive.

In the case of `CN(C)C(=O)C(CC(=O)NCc1ccccc1Cl)N(C)C` (stereo not given) (tested in a mixture with another compound), the figures for the growth inhibition in assay [1] and in assay [4] were 2% and 96% (active), respectively. The inhibition was 7% in assay [2] and -3% in assay [3]. For the same molecule, the result in assay [5], in assay [6], in assay [7] and in assay [8] was inactive.

In the case of `O=C(/C=C/c1ccc(Cl)c(Cl)c1)NCCCCCN1CC[C@H](NC(=O)c2ccc3c(c2)OCO3)C1`, the growth inhibition in assay [1] was 3%; in assay [4] it was 94% (active). Moreover, the inhibition in assay [2] is 32%; in assay [3] it was 0%. In addition, the result in assay [5], in assay [6], in assay [7] and in assay [8] was inactive.

Turning to `O=C(c1ccc(Cl)cc1)N1CCOC(CCN2CCC(c3ccccc3)CC2)(c2ccc(Cl)c(Cl)c2)C1` (stereo not given), the figures for the growth inhibition in assay [1] and in assay [4] were 68% (active) and 98% (active), respectively. Further, the inhibition in assay [2] was 19%; in assay [3], 3%. In addition, the result in assay [5], in assay [6], in assay [7] and in assay [8] was inactive.

Take `O=C(Nc1cc(Cl)c(Cl)cc1NC(=O)c1cccc(-c2ccccc2)c1O)c1cccc(-c2ccccc2)c1O`: the growth inhibition in assay [1] and in assay [4] was 100% (active) in each case. Besides, the inhibition is 79% (active) in assay [2] and 2% in assay [3]. Also, the outcome in assay [5], in assay [6], in assay [7] and in assay [8] was inactive.

Take `O=C1C(c2ccccc2)=C(Nc2cc(Cl)cc(Cl)c2)c2ccccc21`: the growth inhibition was 94% (active) in assay [1] and 96% (active) in assay [4]. The inhibition in assay [2] was -4%; in assay [3], -3%. In addition, the result in assay [5], in assay [6], in assay [7] and in assay [8] was inactive.

In the case of `O=C(NCCCCN1CCC(c2ccc(OC(F)(F)F)cc2)CC1)c1ccc(NC(=O)c2ccc(Cl)cc2)cc1`, the growth inhibition in assay [1] was 98% (active); in assay [4] it was 99% (active). Also, the figures for the inhibition in assay [2] and in assay [3] were 24% and -3%, respectively. Moreover, the outcome in assay [5], in assay [6], in assay [7] and in assay [8] was inactive.

Consider `COc1ccc(-c2cccc(NC(=O)c3ccc(F)cc3)c2)cc1CNC(C)C`, for which the growth inhibition in assay [1] is 9%; in assay [4] it was 83% (active). Besides, the inhibition in assay [2] is 32%; in assay [3], 1%. The outcome in assay [5], in assay [6], in assay [7] and in assay [8] was inactive.

With `CNCCNCc1cccc(-c2ccc(-c3nc4ccc(C(F)(F)F)cc4[nH]3)cc2)c1`, the growth inhibition was 92% (active) in assay [1] and 100% (active) in assay [4]. The inhibition in assay [2] was 21%; in assay [3], -5%. Further, the outcome in assay [5], in assay [6], in assay [7] and in assay [8] was inactive.

With `COc1cccc(-c2ccc3ccnc(N)c3c2)c1`, the results for the growth inhibition in assay [1] and in assay [4] were 93% (active) and 101% (active), respectively. Further, the figures for the inhibition in assay [2] and in assay [3] were 40% and 0%, respectively. The result in assay [5], in assay [6], in assay [7] and in assay [8] was inactive.

For the molecule `Cc1cc(=O)c(-c2ccc(Oc3cccc(C(F)(F)F)c3)cc2)c(C)[nH]1`, the growth inhibition in assay [1] is 95% (active) and 97% (active); in assay [4] it was 96% (active) and 97% (active). Besides, the inhibition is 8% and 14% in assay [2]; -2% and -1% in assay [3]. In addition, the outcome in assay [5], in assay [6], in assay [7] and in assay [8] was inactive.

`Cc1cc(CNCCCCCCCNCc2cccc([N+](=O)[O-])c2)ccc1O`: the growth inhibition is -5% in assay [1] and 100% (active) in assay [4]. Further, the values for the inhibition in assay [2] and in assay [3] were 6% and -1%, respectively. Moreover, the result in assay [5], in assay [6], in assay [7] and in assay [8] was inactive.

On to `CCc1cn2c3c(cc(C(=O)N[C@@H](Cc4cc(F)cc(F)c4)[C@H](O)CNC4CC4)cc13)N(C)S(=O)(=O)CC2`, for which the growth inhibition in assay [1] is 99% (active); in assay [4], 100% (active). Besides, the inhibition was 3% in assay [2] and 0% in assay [3]. Besides, the outcome in assay [5], in assay [6], in assay [7] and in assay [8] was inactive.

With `Cc1[nH]c2cccc(F)c2c(=O)c1Cc1ccc(Cl)cc1` (tested in a mixture with another compound), the growth inhibition in assay [1] was 94% (active) and 92% (active); in assay [4] it was 94% (active) and 93% (active). Further, the inhibition in assay [2] is 7% and 6%; in assay [3], 5%. Besides, the outcome in assay [5], in assay [6], in assay [7] and in assay [8] was inactive.

Regarding `Oc1ccccc1CN(CCCN(Cc1ccccn1)Cc1ccccc1O)Cc1ccccn1`, the growth inhibition in assay [1] and in assay [4] was 92% (active) each time. Also, the figures for the inhibition in assay [2] and in assay [3] were 64% (active) and 3%, respectively. The outcome in assay [5], in assay [6], in assay [7] and in assay [8] was inactive.

For the molecule `CC1(C)N=C(N)N=C(N)N1c1ccc2ccccc2c1`, the values for the growth inhibition in assay [1] and in assay [4] were -1% and 95% (active), respectively. Further, the values for the inhibition in assay [2] and in assay [3] were 48% and -2%, respectively. In addition, the result in assay [5], in assay [6], in assay [7] and in assay [8] was inactive.
